PubChem BioAssay (NCI)
This is part of a sample that, as a whole, favours compounds with a hit. Of some 83,000 tested, about 20% had one in any assay.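 Growth was measured after 48 h exposure to one concentration of compound in 96-well plates. Values under 10 count as active.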 A number with no mark means an inactive call. Active and inactive are the calls of the source.

What follows are compounds tested on MOLT-4 leukemia (assay: NCI-60 one-dose screen, 48 h (100 = growth as untreated, 0 = no growth, -100 = all killed)). Details: 10 µM.
Compound Cc1ccc(/C=C/C(=O)c2ccc(NC(=O)CSc3nnc(-c4c[nH]c5ccccc45)n3-c3ccccc3)cc2)cc1 has a growth of 68.3%.
CCCn1c(O)c(N=Nc2nc(-c3cc4ccccc4oc3=O)cs2)c2cc(Br)ccc21 was tested, and the growth was 107%.
COc1ccc2[nH]c(=O)c(CSc3nccc(-c4ccc(Cl)cc4)n3)cc2c1 was tested, and the growth was 22%.
In the case of COc1cc(/C=C/C(=O)c2cc(OC)c(OC)c(OC)c2)ccc1Oc1nc(Nc2ccc(F)cc2)nc(N(C)C)n1, the growth is reported as 4.87% (active).
Work on O=C1Nc2ccc(F)cc2/C1=C/c1cccc(OCc2ccccn2)c1 yielded a growth of 12.1%.
In the case of Cc1ccc(-c2cc(C(=O)N=Nc3c(O)[nH]c4ccc(Br)cc34)c3ccccc3n2)cc1, the growth is reported as 14.9%.
Work on Cc1cc(C)nc(NS(=O)(=O)c2ccc(N/C(N)=N/c3nccc(-c4ccccc4)n3)cc2)n1 yielded a growth of 38.8%.
With COc1ccc(NC(=O)Nc2ccc(OCC(=O)N=Nc3c(O)[nH]c4ccc([N+](=O)[O-])cc34)cc2)cc1 the growth was 100%.
COc1ccc(-c2nc(Nc3ccccc3S(N)(=O)=O)c3ccccc3n2)cc1 gave a growth of 21.1%.
NS(=O)(=O)c1ccc(N=Nc2c(O)n(CC(=O)Nc3ccccc3Br)c3ccccc23)cc1 gave a growth of 41.4%.
For CN(C)c1nc(NCCNS(=O)(=O)c2ccc(C(=O)/C=C/c3ccccc3)cc2)nc(Nc2ccc(F)cc2)n1, the growth was 8.21% (active).
For CC1=C2C(=C[C@@](C)(COCOCCCl)[C@@H]2O)C(=O)[C@](C)(O)C12CC2, the growth was -12.4% (active).
Compound COC[C@@H](CC(C)C)N=C1NC(=O)/C(=C/c2ccc3ncoc3c2)N1 has a growth of 11.3%.
For CC1=C2C(=C[C@@](C)(CO)[C@@H]2O)/C(=N\N)[C@](C)(O)C12CC2, the growth was 3.48% (active).
With CN1CCc2c(sc3ncnc(N/N=C/c4ccc5ccccc5c4)c23)C1 the growth was 63.6%.
Cc1cccc(-c2nc(Nc3ccccc3C(=O)O)c3ccccc3n2)c1 showed a growth of 34.3%.
For CN1CCN(Cc2ccc(NC(=O)c3cncc(C#Cc4cnc5ccc(N[C@H]6CCOC6)nn45)c3)cc2C(F)(F)F)CC1, the growth was -9.84% (active).
In the case of N#Cc1c(Cl)nc(SCc2ccc(F)cc2)nc1-c1ccc(F)cc1, the growth is reported as 80.6%.
In the case of CONC[C@]1(C)C=C2C(=O)[C@](C)(O)C3(CC3)C(C)=C2[C@H]1O, the growth is reported as -13.9% (active).
CCCCOc1ccc(Nc2nc3ccccc3nc2Nc2ccc(OCCCC)cc2)cc1 gave a growth of 68.3%.
In the case of C=C1CCC2C3(C)COC(c4cccc(F)c4)OC3CCC2(C)C1CC(O)C1=CCOC1=O (stereo unspecified), the growth is reported as 41%.
COc1ccc(/C=N/N=C(\C)c2ccc3c(c2)Nc2ccccc2S3)cc1O showed a growth of 13.6%.
For O=S(=O)(Nc1ncccn1)c1ccc(-n2c(-c3ccc(Br)cc3)nc(-c3ccccc3)c2-c2ccccc2)cc1, the growth was 22.4%.
In the case of CN1CCN(Cc2ccc(C(=O)Nc3cccc(Nc4ccc5c(O)cccc5n4)c3)cc2C(F)(F)F)CC1, the growth is reported as -2.84% (active).
In the case of CC(=O)Nc1ccc(-c2cn(-c3cccc(C(=O)Nc4cccc(OC(F)(F)F)c4)c3)nn2)cn1, the growth is reported as 109%.
Compound CCOC(=O)C1=C(N)N(c2ccccc2)C2=C(C(=O)CC(C)(C)C2)C1c1ccccc1OC (stereo unspecified) has a growth of 105%.
O=c1[nH]c2ccccc2cc1CSc1ccc(Nc2nccc(-c3ccc(C(F)(F)F)cc3)n2)cc1 showed a growth of 55.6%.
In the case of COC(=O)C[C@](O)(CCCC(C)(C)O)C(=O)O[C@H]1C(OC)=C[C@@]23CCC(=O)N2CCc2cc4c(cc2[C@@H]13)OCO4, the growth is reported as 73.4%.
With COc1ccc(CN2[C@H](C(=O)NCc3ccc(C(=O)NO)cc3)Cc3c([nH]c4ccccc34)[C@H]2C2CC2)cc1 the growth was 26.6%.
With COc1ccc(C2N(c3ccc(Br)cc3)N=C(C(C)=O)N2[C@H]2[C@H](OC(C)=O)O[C@H](COC(C)=O)[C@@H](OC(C)=O)[C@@H]2OC(C)=O)cc1 (stereo partly specified) the growth was 54.6%.
With CN(CCF)c1ccc(/C=C/C(=O)c2ccc(N)cc2O)cc1 the growth was 58%.
